GAA850 FXN act = increases GAA850 frataxin promoter reporter activity; HEK293 lucGAA850 FXN promoter luciferase reporter, 24 h; percent of 10 µM SAHA response; activation, % at 6 µM; AID 540364; 360,000 tested, 0.56% active;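 active = activation above the average of all compounds screened plus 3 SD, cutoff fixed separately per campaign, cut at about 7.5% in these data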;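 note: 0% = DMSO wells and 100% = 10 µM SAHA wells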
hgDAF12 agonist = hgDAF-12 agonism, primary luciferase screen; HEK293 GAL4-hgDAF12 UAS-luciferase reporter, agonist luminescence; normalized to butyrate control; activation, % at 6.8 µM; 370,000 tested, 1.8% active; AID 687014;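 active = activation above a cutoff set at the mean of all screened compounds plus 3 SD, cut at about 10% in these data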;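 note: 0% = DMSO wells and 100% = sodium butyrate wells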
DAX1 inh-1 = NR0B1 (DAX1) inhibition | AID 504766 | P51843 | inhibition, % at 6.75 µM | 340,000 tested, 0.99% active | HEK293 Gal4-DAX1 luciferase reporter, luminescence;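 active = inhibition above the mean over all tested compounds plus 3 SD, cut at about 4.2% in these data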;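 note: 0% = DAX1-transfected cells with DMSO and 100% = empty-vector control cells with DMSO; inhibition shows as a rise in luminescence from relieved DAX1 repression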
Target sequence (P51843 207-470 limits assumed): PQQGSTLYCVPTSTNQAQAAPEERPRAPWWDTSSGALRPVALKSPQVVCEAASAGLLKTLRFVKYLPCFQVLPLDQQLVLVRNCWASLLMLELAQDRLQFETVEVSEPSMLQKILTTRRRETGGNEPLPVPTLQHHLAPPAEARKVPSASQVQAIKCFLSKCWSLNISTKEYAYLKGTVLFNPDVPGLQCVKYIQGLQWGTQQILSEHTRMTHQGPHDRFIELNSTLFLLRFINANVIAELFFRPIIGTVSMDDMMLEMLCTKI
DAX1 inh-2 = blocks DAX1 repression of SF-1 activated StAR promoter. HEK293T StAR-luciferase reporter, SF-1/DAX-1 repression relief. inhibition, % at 6.8 µM. 370,000 tested, 1.1% active. AID 652010;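 active = inhibition above the mean over all tested compounds plus 3 SD, cut at about 3.6% in these data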;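 note: 0% = DAX-1 cells with DMSO and 100% = cells lacking DAX-1 with DMSO; higher inhibition means more luminescence from relief of DAX-1 repression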
ssDAF-12 act = S. stercoralis DAF-12 activation, primary screen | HEK293 ssDAF-12/GRIP1 lit1-tk-luc reporter, luminescence; % of 3 µM dafachronic acid response | activation, % at 6.8 µM | 370,000 tested, 1% active | AID 652126;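 active = activation above the mean over all tested compounds plus 3 SD, cut at about 0.9% in these data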;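 note: 0% = DMSO-only wells and 100% = 3 µM delta7-dafachronic acid wells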
hcDAF-12 act = activates DAF-12 receptor from parasite H. contortus; HEK293 hcDAF-12 lit1-tk-luc reporter, luminescence; 0% DMSO, 100% Δ7-dafachronic acid; activation, % at 6.8 µM; 370,000 tested, 1.4% active; AID 652067;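 active = activation above the mean of all tested compounds plus 3 SD, cut at about 5.5% in these data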;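 note: 100% = response to 3 µM Δ7-dafachronic acid high control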
The depositor's hits bear a star; · = no result given. A selection: hits, their analogues and other compounds. The true share with any hit is near 4.5%.

SMILES	GAA850 FXN act	hgDAF12 agonist	DAX1 inh-1	DAX1 inh-2	ssDAF-12 act	hcDAF-12 act
COCCCn1c(=O)c2sccc2n(Cc2ccc(C)cc2)c1=O	3.4	-1.8	0.5	0.0	1.0*	-0.8
O=C(Nc1ccc2[nH]ccc2c1)c1cc(-c2ccc(Cl)cc2)nc2ccccc12	·	5.7	·	0.1	0.8	6.2*
COc1ccc(CNC(=O)[C@@H](NC(=O)C2CCN(C(=O)[C@@H](N)CCSC)CC2)C(C)C)cc1	-0.5	-2.5	5.9*	0.2	-1.0	-0.8
c1ccc(-n2cnc3ccccc32)cc1	-2.8	11.0*	2.3	0.9	-0.8	-1.3
COC(=O)[C@]12C[C@H](CC(=O)N3CCOCC3)C(=O)N(Cc3ccccc3)C1=C[C@H](C(C)(C)C)O[C@@H]2C	·	-0.7	·	-0.6	-0.7	0.1
CNC(=O)CCn1nc(-c2ccccc2)c2ccccc2c1=O	-0.1	1.0	-0.5	0.0	-1.1	-0.4
CC(=O)Nc1cccc(-c2csc(N)n2)c1	-0.1	1.8	-0.7	-0.3	-1.2	-0.7
C=CCn1c(SCC(=O)Nc2ccc(F)cc2F)nc2c([nH]c3ccccc32)c1=O	2.0	1.4	0.1	-1.0	1.9*	2.9
CCCc1nc2ccc(C)cn2c1Cc1cccc(F)c1	·	10.4	·	3.9*	1.9*	4.5
CCOC(=O)N1CCN(C(=O)CSC2=NS(=O)(=O)c3cc(F)ccc3N2)CC1	1.7	0.6	4.8*	-0.2	-1.3	1.5
CCOc1cccc(C(=O)NC2=NCCS2)c1	2.4	8.9	8.1*	2.4	0.8	3.6
Nc1c(C(=O)N2CCCCC2)sc2nc3c(cc12)CCCC3	2.7	12.5*	0.4	3.0	0.4	5.5
COc1ccc2c(c1)CCCN2C(=O)C1CCCN(S(=O)(=O)c2ccc(Cl)s2)C1 (stereo not drawn)	·	-0.6	·	-1.5	-0.3	-0.7
NC(=Nc1ccc(Br)cc1)c1ccccc1	4.8	3.1	2.4	1.4	-1.3	2.4
N/C(=N\OC(=O)c1ccccc1)c1ccccn1	-1.4	6.1	-2.8	3.1	-0.8	3.8
Clc1ccc(-c2cc(CSc3ccccc3)on2)cc1	1.4	12.8*	2.6	1.9	-0.9	1.2
O=C(Cc1c[nH]c2ccccc12)Nc1nc2ccccc2[nH]1	2.5	6.0	1.6	1.1	1.9*	3.2
CCCCNC(=O)NS(=O)(=O)c1ccc(NC(=O)CSc2nnc(-c3ccc(Cl)cc3)n2N)cc1	·	0.3	·	-1.1	-1.0	3.7
O=C(O)c1ccccc1-c1ccccc1C(=O)Nc1ccc(-c2nc3cc(Cl)ccc3o2)cc1	2.4	5.5	-0.7	1.5	-1.0	2.3
O=C(N/N=C/c1cccnc1)c1cc(-c2ccc(Cl)cc2)nc2ccccc12	-4.4	2.8	5.6*	-0.1	-1.3	1.1
COC(=O)[C@]12C[C@H](CC(=O)NCc3cccs3)C(=O)N(Cc3ccco3)C1=C[C@H](C(C)C)O[C@@H]2C1CC1	·	-2.5	·	-0.6	-1.1	-3.3
CCOC(=O)c1sc2nc3c(cc2c1N)COC(C(C)C)C3 (stereo not drawn)	-2.4	3.2	4.3*	1.6	-1.1	0.2
Brc1ccc2nc(-c3ccc(CN4CCC5(CC4)CNc4ccccc45)cc3)c(-c3ccccc3)nc2c1	·	3.8	·	-0.1	0.1	1.1
CC(C)[C@H](NC(=O)[C@@H]1Cc2c([nH]c3ccccc23)C2c3ccccc3C(=O)N21)C(=O)N1CCC[C@H]1C(=O)O (stereo partly drawn)	-1.5	-1.6	·	0.8	0.2	2.0
CC[C@]1(c2ccc(C)cc2)C(=O)N(C(=O)OC(C)C)N1C(=O)OC(C)C	·	-1.1	·	-2.8	-0.7	-1.1
SMILES	GAA850 FXN act	hgDAF12 agonist	DAX1 inh-1	DAX1 inh-2	ssDAF-12 act	hcDAF-12 act
C#CCNC(=O)C[C@H]1C(=O)N(Cc2ccc(OC)cc2)C2=CCCC[C@@]21C(=O)OCC	·	-2.4	·	0.2	-2.1	-3.1
CC(C)(C)OC(=O)NCCc1ccccc1/C=C/S(=O)(=O)NCc1ccccc1	·	1.0	·	-2.4	-1.4	-2.2
CC(C)(O)C#Cc1ccc(C(=O)NC2CCCCC2)s1	1.8	10.6*	1.2	1.4	-0.6	1.6
COc1ccccc1CCC(=O)OCC(=O)NC1CCCC1	1.9	-1.9	-0.8	3.7*	-1.3	-0.3
CC(Sc1ncccn1)C(=O)N1CCc2ccccc21 (stereo not drawn)	-0.3	-0.7	0.7	0.8	-0.7	5.8*
CCN(CC)S(=O)(=O)c1cc(C(=O)OCC(=O)Nc2cccc(S(=O)(=O)N(C)C)c2)ccc1F	-0.4	-0.2	-1.3	0.7	-1.6	0.2
COc1ccc([C@@H]2[C@@H]3C(=O)N(C(C)(C)C)C(=O)[C@@H]3[C@]3(Cc4ccccc4)C(=O)N(c4ccccc4)C(=O)N23)cc1	1.4	-0.3	2.3	-0.3	-1.3	-0.5
Cc1cccc(N2Cc3ccc(Br)cc3C2)c1	2.5	5.6	3.7	0.5	-0.5	6.5*
COCCNC(=O)c1c(N)[nH]c(C(=O)c2ccc(Br)cc2)c1-c1c(OC)ccc2ccccc12	·	1.9	·	·	-1.0	-2.3
Clc1cccc(Cc2c(-c3ccccc3)nc3c4ccccc4ccn23)c1	·	0.1	·	0.9	0.2	0.2
CC(O)CN=c1cc(-c2ccccc2)oc2ccc(Cl)cc12 (stereo not drawn)	3.3	11.1*	0.3	1.2	-0.6	4.2
COc1ccc(OC)c(CNC(=O)CCC(=O)N2Cc3cccc(OC)c3Oc3ncccc32)c1	0.9	-0.7	-0.3	-0.7	-1.5	-2.1
COC(=O)[C@]12CCCCC=C1N(Cc1ccc(OC)cc1)C(=O)[C@@H]2CC(=O)NCCCCc1ccccc1	·	3.2	·	-1.1	-1.2	-2.4
Clc1ccc(-c2nnc(SCc3nc4ccccc4[nH]3)o2)c(Cl)c1	2.5	-0.6	-0.3	-0.6	-0.2	2.2
COc1ccc(CN2CN(S(=O)(=O)c3cccs3)c3nc4ccccc4nc32)cc1	5.0	12.7*	2.0	0.6	-0.3	2.4
O=C(C[n+]1cccc2ccccc21)c1ccc(Br)cc1	0.6	3.0	2.3	-0.2	2.2*	5.0
O=C(c1cc(-c2cccc(O)c2)on1)N1CCCC1	1.5	13.1*	2.9	1.7	-0.2	5.5
CCN1CCN(CC(=O)N/N=C/c2ccc(F)cc2F)CC1	1.9	1.3	-0.7	-0.5	1.1*	-0.2
CN(C)[C@H]1CCN(c2ccc3c(c2)OCCCN(C2CC2)S3(=O)=O)C1	·	0.5	·	-0.7	0.4	-0.6
Cc1cc(NC(=O)CSCC(=O)Nc2cc(C(F)(F)F)ccc2N2CCCCC2)no1	-0.9	5.3	0.1	1.6	0.1	6.0*
O=C(Nc1ccc(N2C(=O)CC(c3ccccc3)C2=O)c(Cl)c1)c1ccccn1 (stereo not drawn)	·	-0.9	·	·	-1.4	-0.1
O=C(c1cccc(Br)c1)c1coc2ccc(O)cc12	0.0	13.0*	1.3	0.7	0.3	4.5
CCOC(=O)C1(Cc2cccc(OC)c2)CCCN(C(=O)CCc2cccnc2)C1 (stereo not drawn)	7.3	11.6*	3.5	0.5	-1.1	0.0
O=C(CN1CCN(Cc2ccccc2)CC1)N/N=C\c1ccccc1[N+](=O)[O-]	·	-1.9	·	0.1	-0.4	0.5
